VDR inhibitor: Inhibitors of the vitamin D receptor (VDR): qHTS; AID 504847, 2011; Potency, µM, most hits filed as inhibitors; VDR-SRC2-3 peptide fluorescence polarization, 2 h; 400,000 tested, 0.93% active; Vitamin D3 receptor (Homo sapiens), P11473
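Two reagent solutions held at 4 deg C in the dark were dispensed, compounds pinned at 23 nl, and the mixture incubated 2 h at room temperature. Read-out: fluorescence polarization of VDR–SRC2-3 peptide binding.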
PLK1 PBD inh: qHTS for Inhibitors of PLK1-PDB (polo-like kinase 1 - polo-box domain): Primary Screen; AID 720504, 2013; 360,000 tested, 2.8% active; Potency, µM, actives largely listed as inhibitors; Plk1 PBD binding of FITC phosphopeptide, fluorescence polarization; also: series mostly up to about 57 µM; nearly all actives have a fitted effect of over 65% in size
Target sequence (P53350 whole entry, looked up, the tested form may be a part): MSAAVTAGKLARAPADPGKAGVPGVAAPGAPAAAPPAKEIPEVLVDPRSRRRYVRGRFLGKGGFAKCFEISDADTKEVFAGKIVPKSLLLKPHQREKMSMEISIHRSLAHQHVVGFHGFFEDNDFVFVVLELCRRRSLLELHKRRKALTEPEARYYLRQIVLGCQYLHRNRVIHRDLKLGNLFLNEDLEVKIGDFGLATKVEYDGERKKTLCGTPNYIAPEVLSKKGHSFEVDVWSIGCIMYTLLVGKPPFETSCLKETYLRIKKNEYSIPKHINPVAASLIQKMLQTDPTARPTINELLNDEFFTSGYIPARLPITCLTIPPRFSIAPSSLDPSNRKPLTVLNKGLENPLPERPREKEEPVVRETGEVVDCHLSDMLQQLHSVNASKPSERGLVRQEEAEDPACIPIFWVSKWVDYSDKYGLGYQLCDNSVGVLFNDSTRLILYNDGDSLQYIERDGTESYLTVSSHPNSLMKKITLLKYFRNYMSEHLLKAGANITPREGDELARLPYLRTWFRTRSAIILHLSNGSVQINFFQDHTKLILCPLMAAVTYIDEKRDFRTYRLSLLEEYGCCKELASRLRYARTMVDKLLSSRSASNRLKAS
CCT chaperon mod: High-Throughput Screening for Modulators of Cytosolic Chaperonin Activity; purified chaperonin ATPase assay, HTRF ADP detection, 30 min; activity change, % (concentration not given with the values), hits read low; 360,000 tested, 0.3% active; in the data active = activity change below about -30%
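TRiC at 40 or 20 nM final (batch-dependent) in 30 mM Tris pH 7.4, 100 mM KCl, 5 mM MgCl2, 1 mM DTT, with compound at single 76 uM and 10 uM ATP, 30 min at 37 deg C. ADP detected by HTRF Transcreener, 665/615 ratio.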
MmCpn inh: Inhibitors of TCP-1 ring complex (TRiC) of Methanococcus maripaludis (MmCpn): qHTS. purified Mm-Cpn ATPase, ADP Transcreener TR-FRET. Potency, µM (series often up to 76.9 µM), most hits filed as inhibitors. 330,000 tested, 0.031% active. AID 504842, 2011; also: nearly all actives have a fitted effect of over 80% in size
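25 nM Mm-CPN + cpd, 10 min 37°C; + 10 uM ATP, 30 min 37°C; buffer 30 mM Tris pH 7.4, 100 mM KCl, 5 mM MgCl2, 1 mM DTT; Transcreener ADP HTRF detection 30 min RT.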
G9a inh: qHTS Assay for Inhibitors of Histone Lysine Methyltransferase G9a. Histone-lysine N-methyltransferase EHMT2 (Homo sapiens), Q96KQ7. G9a H3K9 monomethylation, AlphaScreen, 2 h. Potency, µM (top dose mostly 102 µM), most hits filed as inhibitors. 350,000 tested, 8.8% active. AID 504332, 2011; also: nearly all actives have a fitted effect of over 75% in size
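Quantitative HTS format: methyltransferase activity on a biotin-tagged H3K9 peptide is measured by AlphaScreen, using a rabbit anti-monomethyl-H3K9 antibody with streptavidin donor and anti-IgG acceptor beads. Final levels are 20 nM enzyme, 500 nM peptide, 20 uM SAM; 2 h RT.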
Sfp PPTase inh: qHTS Assay for Inhibitors of Bacillus subtilis Sfp phosphopantetheinyl transferase (PPTase). Potency, µM, usual class: inhibitors. 4'-phosphopantetheinyl transferase ffp (Bacillus subtilis), Q9F4F7. 310,000 tested, 3.5% active. AID 1490, 2009. Biochemical Sfp PPTase activity, qHTS;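 also: the enzyme is Sfp with the accession as filed and its product quenches rhodamine fluorescence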
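Compounds were incubated with enzyme (final 15 nM) for 15 min at room temperature before substrate addition started the reaction. Fluorescence at 525 nm excitation, 598 nm emission was recorded immediately and after 30 minutes.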
Hits are given with their value; 0 = inactive; ? = inconclusive; - = no result given; [ ] = remark or other dose. In the library only some 10% were active in any assay of this set; here they are far more common. Unless noted, calls follow the shape of the dose curve; as a rule, active = well fitted curve in the direction sought with a large enough effect; inconclusive = small, poorly fitted or top-dose-only effect, or another doubt; inactive = no such curve, though single readings can be large; an effect the other way counts as inactive or inconclusive.

SMILES	VDR inhibitor	PLK1 PBD inh	CCT chaperon mod	MmCpn inh	G9a inh	Sfp PPTase inh
CCCn1nnc(NC(=S)NC(=O)c2cccs2)n1	0	0	0	0	14µM	40µM
Cc1nn(C)c2c1c(C(F)(F)F)cc(=O)n2C(C)C(=O)N1CCN(c2ccccc2)CC1 (stereo unspecified)	0	-	-	-	0	-
CCCn1nc(C(=O)Oc2ccc3c(C)cc(=O)oc3c2)c2ccccc2c1=O	0	?	0	0	14.1µM	0
CCS(=O)(=O)c1nc(S(=O)(=O)c2ccc(Cl)cc2)c(N2CCc3ccccc3C2)s1	0	0	0	0	8.9µM	0
CC(C)c1ccc(C2(O)C(=O)Nc3cc(Br)ccc32)c(O)c1 (stereo unspecified)	?	27µM	0	0	0[12.7 µM]	0
O=C(Cc1c[nH]c2ccccc12)Nc1ccc(N2CCOCC2)cc1	?	0	0	0	22µM	0
Cc1nn(-c2ccccc2)c(OC(=O)c2ccc(F)cc2)c1S(=O)(=O)c1ccccc1	0	-	-	-	?	-
N/C(=N\OC(=O)COc1ccccc1)c1ccccn1	0	0	0	0	11µM	0
CCNc1ncc2nc(-c3ccc(Cl)cc3)c(=O)n(Cc3cccc(OC)c3)c2n1	0	-	-	-	0[0.501 µM]	0
Cc1ccc(NC(=O)[C@H](Cc2ccccc2)NC(=O)[C@@H]2Cc3ccccc3CN2)c(C)c1	0	0	0	0	35.5µM	0
COc1cc(NC(=O)COCc2cc(-c3ccc4c(c3)OCO4)on2)cc(OC)c1	0	-	-	-	0	-
COc1ccc(N2CCN(C(=O)CCC(=O)c3cc(C)sc3C)CC2)cc1	0	0	0	0	50µM	0
CC1CCCC(C)N1c1nnc(N)s1 (stereo unspecified)	0	0	0	0	18µM	0
CC(C)=CCC/C(C)=C/CO/N=C1/C[C@@H](O)[C@@H](O)[C@@H]2[C@@H]3C(=O)N([C@@H](C)c4ccccc4)C(=O)[C@H]3CC[C@H]12	-	-	-	-	-	0
Nc1nc(C(=O)N2CCOCC2)nn1S(=O)(=O)c1ccc(Cl)cc1	?	27µM	0	0	?	0
Cc1csc(NC(=O)/C=C/c2ccco2)n1	0	0	0	0	20µM	0
CCOC(=O)C(NS(=O)(=O)c1ccccc1)(C(F)(F)F)P(=O)(OCC(C)C)OCC(C)C (stereo unspecified)	?	0	0	0	10µM	0
CO[C@H]1C[C@@H]2CC[C@@H](C)[C@@](O)(O2)C(=O)C(=O)N2CCCC[C@H]2C(=O)O[C@H]([C@H](C)C[C@@H]2CC[C@@H](O)[C@H](OC)C2)CC(=O)[C@H](C)C=C(C)[C@@H](O)[C@@H](OC)C(=O)[C@H](C)C[C@H](C)C=CC=CC=C1C	-	-	-	0	?	79.4µM
O=C(CSc1cccc[n+]1[O-])NN(c1ccccc1)c1ccccc1	0	0	0	0	0	0
COc1cccc2sc(NN)nc12	?	0	0	0	32µM	50µM
CCN(Cc1ccccc1)C(=O)CCS(=O)(=O)c1ccc2c(c1)NC(=O)CO2	0	21µM	0	0	0	0
CO/N=C1/c2cc(OC)ccc2O[C@@H](c2cccc(OC)c2)[C@H]1O	-	-	-	-	-	0
CCCCCCCCCC(=O)OCC(CO)OC(=O)CCCCCCCCC (stereo unspecified)	0	-	-	-	0	0
Cc1ccc([N+](=O)[O-])cc1S(=O)(=O)Nc1ccc(-c2ccc(N3CCCC3)nn2)cc1	0	0	0	0	0[2.33 µM]	-
Cn1cccc1Cc1nnc(SCC(=O)Nc2ccc3c(c2)OCCO3)n1CCc1ccccc1	0	0	0	0	45µM	0
SMILES	VDR inhibitor	PLK1 PBD inh	CCT chaperon mod	MmCpn inh	G9a inh	Sfp PPTase inh
Cc1ccc(CN(Cc2ccccc2)C(=S)NCC(=O)NCc2cccnc2)o1	0	?	0	0	28.2µM	25.1µM
CC(C)(C)OC(=O)N1CCC(c2c(C(=O)N3CCN(C(=O)c4ccco4)CC3)cnn2-c2cccc(F)c2)CC1	0	-	-	-	0	-
Cn1c(=O)[nH]c(=O)c2c1[nH]c(=S)n2Cc1ccc(Cl)cc1	?	11.9µM	0	0	0.891µM	8.91µM
O=C(O)C1CCCN1 (stereo unspecified)	0	-	-	-	-	?
O=C(Cn1c(=O)oc2cc(S(=O)(=O)N3CCCCC3)ccc21)NCc1ccc(Cl)cc1	0	-	-	-	0	-
Cc1ccc(CN2CCN(C3CCN(C(=O)OC(C)(C)C)CC3)C(=O)C2=O)cc1	0	-	-	-	0	-
Cc1ccccc1CN1CCN(S(=O)(=O)c2ccc(F)cc2)CC1	0	0	0	0	6.31µM	?
O=C(Nc1ccc2nc3n(c(=O)c2c1)CCCCC3)C(=O)N1CCN(c2ccc(F)cc2)CC1	?	6.7µM	0	0	0	0
O=C(CNc1ccc2ccccc2c1)N/N=C/c1ccccn1	0	0	0	0	3.98µM	0
O=C(Oc1ccccc1)n1c(=S)oc2ccccc21	0	21.2µM	0	0	3.55µM	0
COc1ccc(S(=O)(=O)N2CCN(c3ccccc3F)CC2)cc1-c1noc(C)n1	0	-	-	-	0.5µM	-
Cc1nnc(SCc2cc(=O)[nH]c(=S)[nH]2)s1	0	0	0	0	28.2µM	20µM
O=C(N=Nc1c(O)n(Cc2ccccc2)c2ccccc12)c1ccc(O)cc1	0	0	0	0	0	0
COc1ccc(Cl)c2sc(N(CCN(C)C)C(=O)CCS(=O)(=O)c3ccc(C)cc3)nc12	0	0	0	0	10µM	-
COc1ccc(S(=O)(=O)N2CCOCC2)cc1NC(=O)COC(=O)c1oc2ccccc2c1C	0	0	0	0	0[12.7 µM]	-
CN(CC(=O)Nc1cccc(F)c1)C(=O)c1ccc(-c2ccc(Cl)cc2)o1	0	0	0	0	35.5µM	?
O=C(Cn1cc(S(=O)(=O)Cc2ccc(F)cc2)c2ccccc21)NCc1ccccc1	0	-	-	-	0	-
CCCn1c(-c2ccc(OC)cc2)nc2c(=O)n(C)c(=O)[nH]c21	0	0	0	0	0	0
Cc1ccc[n+](-c2[nH]c(=O)sc2/C=N/N=C(\[O-])CCn2c3ccccc3c3ccccc32)c1	0	0	0	0	0	?
N#Cc1nc(COc2cccc(Cl)c2)oc1NCCc1ccccc1	0	-	-	-	?	-
COc1ccccc1CNC(=O)c1ccc(CSc2nc3ccncc3n2Cc2cccc(F)c2)cc1	0	-	-	-	?	-

Source: PubChem (National Center for Advancing Translational Sciences (NCATS))
